# Measurements from the supplement of paper PMC11628255, “Interference of metal ions on the bioluminescent signal of firefly, Renilla, and NanoLuc luciferases in high-throughput screening assays” (Frontiers in Chemistry, 2024).
# ± gives the standard deviation of the averaged measurements.
# Test system: NanoLuc luciferase (NLuc)
# Assay: residual bioluminescent signal relative to negative control without GSH; higher = less interference (more residual luciferase signal)
# Conditions: screening conditions buffer
# Description: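 Selected metal salts at 3-4 concentrations tested on purified FLuc, NLuc or RLuc in screening buffer with 0, 0.2 or 2 mM glutathione added; 10 min enzyme pre-incubation at RT, luminescence 10 min after substrate. Signal normalised to negative control without GSH (% N_VALUE); triplicate wells.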
# [1] = metal salt concentration 1 mM, glutathione 0 mM
# [2] = metal salt concentration 1 mM, glutathione 0.2 mM
# [3] = metal salt concentration 1 mM, glutathione 2 mM
Compound,"residual bioluminescent signal (metal salt concentration 0.01 mM, glutathione 0 mM) [%]","residual bioluminescent signal (metal salt concentration 0.01 mM, glutathione 0.2 mM) [%]","residual bioluminescent signal (metal salt concentration 0.01 mM, glutathione 2 mM) [%]","residual bioluminescent signal (metal salt concentration 0.816 mM, glutathione 0 mM) [%]","residual bioluminescent signal (metal salt concentration 0.816 mM, glutathione 0.2 mM) [%]","residual bioluminescent signal (metal salt concentration 0.816 mM, glutathione 2 mM) [%]",residual bioluminescent signal [1] [%],residual bioluminescent signal [2] [%],residual bioluminescent signal [3] [%],"residual bioluminescent signal (metal salt concentration 2.5 mM, glutathione 0 mM) [%]","residual bioluminescent signal (metal salt concentration 2.5 mM, glutathione 0.2 mM) [%]","residual bioluminescent signal (metal salt concentration 2.5 mM, glutathione 2 mM) [%]","residual bioluminescent signal (metal salt concentration 0.05 mM, glutathione 0 mM) [%]","residual bioluminescent signal (metal salt concentration 0.05 mM, glutathione 0.2 mM) [%]","residual bioluminescent signal (metal salt concentration 0.05 mM, glutathione 2 mM) [%]","residual bioluminescent signal (metal salt concentration 0.88 mM, glutathione 0 mM) [%]","residual bioluminescent signal (metal salt concentration 0.88 mM, glutathione 0.2 mM) [%]","residual bioluminescent signal (metal salt concentration 0.88 mM, glutathione 2 mM) [%]","residual bioluminescent signal (metal salt concentration 5 mM, glutathione 0 mM) [%]","residual bioluminescent signal (metal salt concentration 5 mM, glutathione 0.2 mM) [%]","residual bioluminescent signal (metal salt concentration 5 mM, glutathione 2 mM) [%]"
[Cl][Fe]([Cl])[Cl] [iron(III) chloride],95.59 ± 0.8,101 ± 6.7,82.7 ± 2.5,60.2 ± 3.4,69.1 ± 0.65,28.9 ± 1.5,54.3 ± 4.4,55.5 ± 7.2,44.4 ± 35,4.41 ± 1.8,7.61 ± 0.73,1.69 ± 0.99,–,–,–,–,–,–,–,–,–
[Cl][Fe][Cl] [iron(II) chloride],–,–,–,–,–,–,38.2 ± 3.3,47.6 ± 1.5,30.5 ± 2.4,–,–,–,94.3 ± 1.3,100 ± 3.5,82.2 ± 1.7,47.8 ± 5.5,49.4 ± 1.8,34.8 ± 2.7,1.69 ± 0.79,2.48 ± 0.68,7.22 ± 0.76
